# The source made the active and inactive calls. How the calls were made is not given here.
# Tested on: HEK Patch Clamp Assay
# Assay: TRPML3 and TRPML2 channel agonists, cell-based, patch clamp, Fura-2 profiling panel (AID 2116)
# Settings: HEK293 cells expressing TRPML3-YFP; patch clamp current at -80 mV
structure (smiles),measurement,value
O=S(=O)(NC1CCCCC1N1CCOCC1)c1ccc(Cl)cc1 (stereo not given),current density,-0.003 nA/pF
same,outcome,inactive; no effect on six other TRP channels
Cc1ccc(N2CCN(S(=O)(=O)N3CCCCC3)CC2)c(C)c1,current density,-0.007 nA/pF
same,outcome,inactive; no effect on six other TRP channels
Cc1ccc(S(=O)(=O)Nc2ccccc2-c2ccccc2)cc1,current density,-0.003 nA/pF
same,outcome,inactive; no effect on six other TRP channels
O=S(=O)(Nc1ccccc1N1CCCCC1)c1ccc(Cl)s1,current density,-0.004 nA/pF
same,outcome,inactive; no effect on six other TRP channels
O=S(=O)(Nc1ccccc1N1CCOCC1)c1ccc(Cl)s1,current density,-0.005 nA/pF
same,outcome,inactive; no effect on six other TRP channels
